PubChem BioAssay (Tox21)
Inconclusive results are not listed. Calls of active or inactive are those of the source. Calls follow the shape of the dose curve; as a rule, active = well fitted inhibition curve with a large enough effect in the repeat runs; inconclusive = weak or mixed curves; inactive = no such curve, though single readings can be large or run the other way.

Assay: qHTS assay to identify small molecule antagonists of the thyroid receptor (TR) signaling pathway (AID 743065); also: nearly all actives have a fitted effect of over 55% in size
Details: GH3.TRE-Luc, T3-stimulated luciferase inhibition, 23.5 h; series mostly up to 70.3 µM; activity, negative = inhibition: at the top concentration
From the text: U.S. Tox21 Program National Center for Advancing Translational Sciences [NCATS] NIH Chemical Genomics Center [NCGC] U.S. Environmental Protection Agency [EPA] National Institutes of Environmental Health Sciences [NIEHS] National Toxicology Program [NTP] U.S. Food and Drug Administration [FDA] Tox21 Assay Overview: Thyroid receptor (TR), a nuclear hormone receptor, plays an important role in development, proliferation, differentiation, metabolism, brain function, and cardiovascular system. […] To profile the Tox21 10K compound library in TR signaling, a cell-based GH3-TRE-Luc assay (GH3.TRE-Luc cell line, developed by the laboratory of Dr. Albertinka J. Murk, Wageningen University) was used to measure the inhibition of TR. GH3 (rat pituitary tumor) cells stably expressing a TR activity sensor consisting of two TR response elements and a luciferase reporter gene.
Tox21 Assay Protocol Summary: GH3.TRE-Luc cells were dispensed at 1500 cells/4 uL/well into 1536-well white solid bottom plates using a Multidrop Combi dispenser (Thermo Fisher Scientific Inc., Waltham, MA). After the assay plates were incubated at 37 C for 4 hours, 23 nL of library compound or DMSO controls was transferred to the assay plates by a pintool station (Kalypsys, San Diego, CA), followed by addition of 1 ul of T3 (1 nM, final concentration in the wells) to stimulate TR transactivation. The assay plates were incubated at 37 C for 23.5 h, and then 1 uL of CellTiter-Fluor reagent (Promega, Madision, WI) of measuring cytotoxicity was added to each well using a Bioraptr Flying Reagent Dispenser (FRD) workstation (Beckman Coulter, Indianapolis, IN, USA). The plates were incubated at 37 C and 5% CO2 for additional 30 min, and fluorescence intensity was measured by a ViewLux plate reader (PerkinElmer, Shelton, CT). For measuring luciferase reporter gene activity, 4 uL of ONE-Glo Luciferase Assay reagent (Promega) was added to each well using a Bioraptr FRD (Beckman Coulter), followed by 30 min incubation at room temperature. The luminescence intensity of plates was recorded by a ViewLux plate reader (PerkinElmer, Shelton, CT).
% is scaled to controls: 0 for no effect and ±100 for the full control effect; potency is read from the fitted curve at half-maximal effect.

Structure (SMILES) | activity, negative = inhibition | Potency
ClC(Cl)(Cl)c1ccc(C(Cl)(Cl)Cl)cc1 | -14.1% (inactive) | –
CC(=O)NCCCS(=O)(=O)O | – | inactive
O=C(O)c1cccc(N(Cc2cccnc2)c2ccc(OC(F)F)c(OC(F)F)c2)c1 | -11.3% (inactive) | –
CCOc1nc2cccc(C(=O)O)c2n1Cc1ccc(-c2ccccc2-c2nn[nH]n2)cc1 | – | 29.8 µM (active)
CCN(CC)CCOC(=O)C1(c2ccccc2)CCCC1 | -20.3% (inactive) | –
C=C(C)C(=O)OCCOc1ccccc1 | 0.768% (inactive) | –
NC1CCN(c2nc3c(cc2F)c(=O)c(C(=O)O)cn3-c2ccc(F)cc2F)C1 (stereo not given) | – | 23.7 µM (active)
CCCC[C@H]1CN(CC2CCOCC2)C(=O)OC12CCN(C1(C)CCN(C(=O)c3c(C)ncnc3C)CC1)CC2 | 0.113% (inactive) | –
Cc1ccc(C(=O)C(C)CN2CCCCC2)cc1 (stereo not given) | -8.07% (inactive) | –
SC1CCCC1 | -3.81% (inactive) | –
CN1CCC(=C2c3ccccc3C=Cc3ccccc32)CC1 | – | 16.8 µM (active)
CCCCCCCCCCCCCCCC(=O)OC/C=C(C)/C=C/C=C(C)/C=C/C1=C(C)CCCC1(C)C | – | inactive
Cc1ccc(C(N)=O)cc1N | 15.5% (inactive) | –
c1ccc(CNCc2ccccc2)cc1 | -4.2% (inactive) | –
CCOC(=O)CC(C)C | 1.6% (inactive) | –
CN(C(=O)CCCOc1ccc2[nH]c(=O)ccc2c1)C1CCCCC1 | -20.4% (inactive) | –
Cc1ccc(C)o1 | 3% [at 95 µM] (inactive) | –
N#CCCNCCC#N | 10.5% [at 95 µM] (inactive) | –
N=C(N=C(N)N)N1CCOCC1 | 0.0218% [at 32.5 µM] (inactive) | –
CC(C)CCCC(C)CCO (stereo not given) | 10.5% (inactive) | –

Structure (SMILES) | activity, negative = inhibition | Potency
CC(=O)/C=C/C1C(C)=CCCC1(C)C (stereo not given) | 0.301% (inactive) | –
CCCc1ccccc1 | 0.0226% (inactive) | –
CC[C@H](C)[C@H](N)C(=O)O | 8.63% (inactive) | –
C=CC[N+]1([C@H]2C[C@H]3[C@@H]4CC[C@H]5C[C@H](OC(C)=O)[C@@H](N6CCCCC6)C[C@]5(C)[C@H]4CC[C@]3(C)[C@H]2OC(=O)CC)CCCCC1 | 10.7% (inactive) | –
OC(CCN1CCCCC1)(c1ccccc1)C1CCCCC1 (stereo not given) | -14.3% (inactive) | –
C=Cc1c(C)c2cc3[nH]c(cc4nc(cc5nc(cc1[nH]2)C(C)=C5CCC(=O)O)C(CCC(=O)O)=C4C)c(C)c3C=C | 17.6% (inactive) | –
CC/C(=C\C(=N/O)C(N)=O)C(C)[N+](=O)[O-] (stereo not given) | -10.6% (inactive) | –
CN(c1nccc(=O)[nH]1)C1CCN(c2nc3ccccc3n2Cc2ccc(F)cc2)CC1 | -2.84% (inactive) | –
N#Cc1c(F)cccc1F | 2.26% (inactive) | –
CCCCc1cc2ccccc2c(OCCN(C)C)n1 | – | 9.02 µM (active)
Cc1nc2ccccc2n1Cc1ccc(Cl)cc1 | – | 6.68 µM (active)
C1=Cc2ccccc2C1 | 13.4% (inactive) | –
C[C@@H](C1=C(CCN(C)C)Cc2ccccc21)c1ccccn1 | – | 26.6 µM (active)
O=C1c2cccc(O)c2C(=O)c2c(O)cc(CO)cc21 | -11.3% (inactive) | –
O=c1c2ccccc2nnn1CCl | 0.024% (inactive) | –
O=C(Nc1ccccc1)OCC(CN1CCCCC1)OC(=O)Nc1ccccc1 (stereo not given) | – | 10.1 µM (active)
O=C(O)COC(=O)Cc1ccccc1Nc1c(Cl)cccc1Cl | -13.8% [at 32.5 µM] (inactive) | –
Cc1c(Cn2ccnc2)c2ccccc2n1CCC(=O)O | 4.79% (inactive) | –
CC(C)(C)C1CCCCC1O (stereo not given) | 0.0401% (inactive) | –
Cn1c(NCCN(CCO)CCCc2ccc([N+](=O)[O-])cc2)cc(=O)n(C)c1=O | 0.621% (inactive) | –
